Data reported in PubChem BioAssay AID485297 (National Center for Advancing Translational Sciences (NCATS), 2010).
Among all 320,000 compounds or so, about 9,100 (2.8%) were called active. Another 3% or so got no clear call; they are omitted. This excerpt belongs to a sample that is enriched for actives. Values without a mark were called inactive. Calls come from the whole dose curve; as a rule, active = well fitted activation curve with a large enough effect; inconclusive = small, poorly fitted or top-dose-only effect; inactive = no such curve, though single readings can be large or run the other way.

Experiment: qHTS Assay for Rab9 Promoter Activators; note: nearly all actives have a fitted effect of over 60% in size; for activation, negative = inhibition: % of control where 0% means no effect
Conditions: Huh7 Rab9 promoter-luciferase reporter, luminescence, 24 h; series mostly up to 9.22 µM; activation, negative = inhibition: at the top concentration
From the text: NIH Chemical Genomics Center [NCGC] NIH Molecular Libraries Probe Production centers Network [MLPCN] MLPCN Grant: MH089537-01 Assay Submitter (PI): Yiannis A. Ioannou NCGC Assay Overview: Niemann Pick Type C (NPC) is a rare neurodegenerative lipidosis that is characterized by lipid storage in the endosomal/lysosomal system. Treatment modalities for this devastating disease are currently non-existent due to the severe obstacles associated with accessing the central nervous system with proteins or genes (Ioannou, 2000). We have developed a new paradigm, termed "Orphan Receptor Bypass Therapy" (ORByT), to address these disorders. This paradigm posits the existence of endogenous "suppressor" proteins whose expression can dramatically improve LSD pathogenesis. The goal is the identification/discovery of small chemical compounds that can modulate the expression of these proteins and provide a new treatment modality for these devastating disorders. One such protein whose overexpression reverses aspects of the NPC phenotype is Rab9. We have developed and optimized a cell based luciferase reporter assay in 1536 well format for the identification of up-regulators of the Rab9 promoter.
The Rab9 promoter is cloned in front of the luciferase reporter gene, therefore […] promoter activation results in luciferase expression. Frozen stock of the Rab9 promoter transfected Huh7 cells were obtained from the laboratory of Dr. Yiannis Ioannou (The Mount Sinai School of Medicine, New York, NY). Cells were propagated and maintained at NCGC in medium containing RPMI-1640 supplemented with 10% FBS, 2mM L-glutamine, and 50ug/ml penicillin/streptomycin. Cells were harvested in and plated for assays in OP-MEM I reduced-serum medium supplemented with 10% FBS. The Amplite luciferase reporter gene assay kit was purchased from ABD Bioquest and prepared/stored according to manufacturers recommendations. qHTS Assay Setup: 1.Dispensed 5ul of Huh7 cells stably expressing Rab9-luciferase at a density of 1500 cells per well 1536-well plates. 2.Incubate cells at 37C, 5% CO2, and 95% humidity for 2 hours. 3.Transferred 23nl per well of compound in DMSO solution. 4.Incubated at 37C, 5% CO2, and 95% humidity for 24 hours. 5.Dispensed 3ul per well of Amplite reagent(ABD Bioquest) per well. 6.Incubate at ambient for 10 minutes. 7.Read using the luminescence protocol on the ViewLux plate reader (Perkin Elmer).
Potency is the fitted concentration of half-maximal effect.

Compound | activation, negative = inhibition | Potency
CC(NC(=O)COC(=O)c1cc(=O)[nH]c2ccccc12)c1ccccc1 (centres undefined) | -0.707% | 
COc1ccc(C(=O)NCc2ccc(Cl)cc2)cc1S(=O)(=O)N1CCCC1 | -4.13% | 
CCOc1ccc(C(=O)CCC(=O)Nc2ccncc2)cc1 | 0.344% | 
CC(=O)Nc1cccc(-c2cnc3ccccc3n2)c1 |  | 3980 nM (active)
CC1CCCCC12NC(=O)N(CC(=O)OCC(=O)NCc1ccc(F)cc1)C2=O (centres undefined) | -4.59% | 
CCC(C)NC(=O)c1ccc(NC(=O)CC2SC(N3CCCCC3)=NC2=O)cc1 (centres undefined) | -8.9% | 
OCCC1CN(Cc2cccn2-c2nccs2)CCN1CCc1ccccc1 (centres undefined) | -10.8% | 
CC1CCN(C(=O)/C(=C\c2ccccc2F)NC(=O)c2ccccc2)CC1 | -2.18% | 
CCOc1ccc(OCC(=O)OC(C)C(=O)NC2CCCCC2C)cc1 (centres undefined) | -4.77% | 
O=C(O)Cc1sc(-c2ccccc2)nc1-c1cccs1 | 8.55% | 
CC(C)CC(=O)N/C(N)=N/c1nc2ccccc2s1 |  | 2820 nM (active)
COc1ccc(NS(=O)(=O)c2cc(NC(=O)CC(=O)c3ccc([N+](=O)[O-])cc3)ccc2C)cc1 | -2.92% | 
CC(C)N(Cc1nc(-c2ccc3c(c2)OCO3)no1)CC1CCC(=O)N1 (centres undefined) | -1.11% | 
O=C(CN1C(=O)c2ccccc2S1(=O)=O)NC1CCCCC1 | 15% | 
CC(C)C(=O)Nc1c(O)c2ccccc2[nH]c1=O | -2.25% | 
O=C(/C=C/c1ccc2c(c1)OCO2)NCc1ccc(F)cc1 | 0.0512% | 
COC(=O)c1ccc(CSc2ccc(S(=O)(=O)N3CCCCC3)cn2)cc1 | -0.29% | 
Clc1ccc(-c2nnc(SCc3nc4ccccc4s3)o2)cc1 | 29.6% | 
CC1CCCN(C(=O)CN2C(=O)c3ccccc3S2(=O)=O)C1 (centres undefined) |  | 2820 nM (active)
CCN(CC)c1ccc2oc(=O)c(C)nc2c1 | -3.4% | 
COc1ccc(OCc2ccc(-c3nc4ccccc4c(=O)n3N)o2)cc1 |  | 1260 nM (active)
COc1cc(NC(=O)c2ccc3c(c2)OCO3)ccc1NC(=O)c1cccs1 | 4.9% | 
c1ccc(CCc2nc(-c3ccncc3)no2)cc1 | 5.11% | 
Clc1ccc(-c2cc(-c3ccccn3)on2)c(Cl)c1 |  | 100 nM (active)
C/C(=N\NC(=O)Cc1ccc(Cl)cc1)c1ccccn1 | -17% | 
CC(NCC(=O)Nc1ccccc1C(=O)NC1CC1)c1ccccc1Cl (centres undefined) | -1.93% | 
Cc1ccc(OS(=O)Nc2cccc3nccnc23)cc1 (centres undefined) | 7.91% | 

Compound | activation, negative = inhibition | Potency
COc1cc(OC)cc(-c2c(-c3cccs3)c3cc(-c4ccc(OC)cc4F)ccc3n2C)c1 | -4.07% | 
COc1cccc(NC(=O)CSc2nnc(-c3cccnc3)o2)c1 | -3.19% | 
O=C(Nc1ccccc1)c1ccc2c(c1)OCO2 |  | 2510 nM (active)
CCOC(=O)c1c(C)[nH]c(C(=O)OCC(=O)N2CCCC2=O)c1C | 5.19% | 
Cc1cc(C(=O)CSc2nc(N)cc(=O)[nH]2)c(C)n1-c1cccc(F)c1 | -19.8% | 
CCn1c(=O)c(=O)n(CC)c2cc(N3CCCCC3)c(NC(=O)c3ccc(Cl)cc3)cc21 | -3.75% | 
CCOC(=O)CSc1nccc(N(C)C)c1C#N | -1.4% | 
CCOC(=O)C1CCCN(C(=O)c2ccc(C)c(S(=O)(=O)N3CCCCC3)c2)C1 (centres undefined) | -3.63% | 
CCOc1ccc(NC(=O)c2cccc3c2C(=O)N(CC2CCCO2)C3)cc1 (centres undefined) | 13.7% | 
O=C(NCCSc1ccccc1)c1ccco1 |  | 3550 nM (active)
CCOc1ccc(S(=O)(=O)N2CCC(C(=O)NCC(=O)Nc3cccc(Cl)c3C)CC2)cc1 | -3.69% | 
CC(Oc1ccc(F)cc1F)C(=O)/C=C/N(C)C (centres undefined) | -3.13% | 
N#Cc1ccccc1NC(=O)c1cccc(COc2ccc(Cl)cc2Cl)c1 |  | 447 nM (active)
COc1cc(/C=N/N2CCN(c3ccccc3)CC2)ccc1OC(C)=O | -1.62% | 
Cc1cc(C(F)(F)F)nc(SCC(=O)Nc2nccs2)n1 | 2.24% | 
CC(C)Oc1ccc(S(=O)(=O)N2CCOCC2)cc1NC(=O)C1CCCC1 | -0.79% | 
C/C(CC(=O)Nc1cccc(F)c1)=N\NC(=O)C(=O)NC1CCCCC1 | 0.896% | 
CN(C)S(=O)(=O)c1ccc(C(=O)NCC2(N3CCOCC3)CCCCC2)cc1 | 0.588% | 
O=C(Cc1ccc(F)cc1)N/N=C/c1ccc2c(c1)OCO2 |  | 2820 nM (active)
O=C(NCCc1ccc(F)cc1)c1ccc2nccnc2c1 |  | 1120 nM (active)
Cc1cc(C(=O)NNC(=O)c2ccccc2O)c(C)o1 | -2.2% | 
COc1ccc(CCNC(=O)COc2ccc3c(c2)OCO3)cc1 | 0.182% | 
C/C=C(/C)C(=O)O[C@@H]1c2cc3c(c4c2[C@@]2(CO4)C(=O)C(OC)=C(OC)C=C2C[C@@H](C)[C@H]1C)OCO3 | -1.59% | 
O=C(NCCOc1ccccc1Cl)C(=O)Nc1ccccc1 | 13% | 
NC(=O)c1ccsc1NC(=O)c1ccco1 | 3.95% | 
CC(=O)Nc1cccc(-c2nc3ccccc3s2)c1C | 11% | 
Nc1ccc(N=Nc2ccccc2Cl)c(N)n1 |  | 2820 nM (active)
